Experiment in all cases: qHTS profiling for inhibitors of Plasmodium falciparum proliferation (AID 504749); also: nearly all actives have a fitted effect of over 60% in size
What all share (conditions): P. falciparum in erythrocytes, SYBR Green DNA, 72 h; series mostly up to 28.7 µM
On the technique in general: Quantitative high-throughput screening tests each substance at several concentrations.

In one assay the test system is CP238. Put shortly:
(§1)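 Parasite proliferation within erythrocytes, 72 h exposure. Endpoint: SYBR Green I fluorescence after overnight lysis at room temperature. Controls: 0.29 uM artemisinin, DMSO.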

A further assay concerns CP247. Put shortly: as §1
For the next assay, the system named is CP250. The method in brief: as §1
Another assay has as its system CP252. The method in brief:
as §1

Another assay concerns CP256. Put shortly: as §1
The next assay deals with CP260. Put shortly: as §1
For another assay, the system named is CP262. Put shortly:
as §1

A further assay deals with CP265. Put shortly: as §1
A further assay deals with CP268. Put shortly:
as §1

In a further assay the test system is CP269. The method in brief: as §1
A further assay deals with CP286. The method in brief:
as §1

A further assay has as its system CP291. Put shortly: as §1
The subject of another assay is CP305. Put shortly:
as §1

In the next assay the test system is CP315. Put shortly: as §1
The test system of the next assay is CP325. The method in brief:
as §1

Another assay deals with CP329. Put shortly: as §1
The test system of a further assay is CP335. Put shortly:
as §1

A further assay relates to CP297. Put shortly:
as §1

A further assay has as its system CP266. The method in brief: as §1

Results filed as inconclusive are left out. Active and inactive are the calls of the source. Calls follow the shape of the dose curve; as a rule, active = well fitted inhibition curve with a large enough effect; inconclusive = small, poorly fitted or top-dose-only effect; inactive = flat fitted curve, though single readings scatter.

Results on 14 compounds are retold here after PubChem BioAssay (NCATS).
Potency is read from the fitted curve at half-maximal effect.

As to `CCCCN1CCCC1C(=O)Nc1c(C)cc(C)cc1C` (stereo unspecified), the Potency entry in the assay on CP238, in the assay with CP247, in the assay on CP250, in the assay on CP252, in the assay on CP256 and with CP260 was “inactive” throughout. Besides, the Potency entry with CP262, in the assay with CP265, in the assay on CP268, with CP269, in the assay on CP286 and in the assay with CP291 was “inactive” each time. The Potency entry with CP305, in the assay with CP315, with CP325 and in the assay with CP329 was “inactive” each time.

Turning to `O=c1c(-c2ccccc2)c1-c1ccccc1`, the values for the Potency in the assay with CP250, with CP260 and with CP286 were 11.2 µM (active), 8.91 µM (active) and 7.94 µM (active), respectively. Besides, the Potency entry in the assay on CP262 was “inactive”.

Take `C[C@@H]1C[C@H]2[C@@H]3CCC4=CC(=O)C=C[C@]4(C)[C@@]3(F)[C@@H](O)C[C@]2(C)[C@H]1C(=O)CO`: the Potency result with CP238, with CP247, with CP250, in the assay on CP252, in the assay on CP256 and with CP260 was “inactive” throughout. Moreover, the Potency entry in the assay with CP262, with CP265, with CP268, with CP269, in the assay with CP286 and in the assay with CP305 was “inactive” in each case. Besides, the Potency entry in the assay on CP315, in the assay with CP325, with CP329 and in the assay on CP335 was “inactive” throughout.

As for `CCCCCCCCCCCCCCCC[N+](C)(C)CCN(Cc1ccc(OC)cc1)c1ncccn1`, the Potency entry in the assay with CP252, in the assay with CP256, with CP265, with CP268, in the assay with CP297 and with CP305 was “inactive” throughout. Moreover, the Potency result with CP315 and in the assay on CP329 was “inactive” each time.

Regarding `CC(=O)OCC(=O)[C@@]1(OC(C)=O)[C@@H](C)C[C@H]2[C@@H]3C[C@H](F)C4=CC(=O)C=C[C@]4(C)[C@@]3(F)[C@@H](O)C[C@@]21C`, the Potency entry in the assay on CP238, with CP247, with CP250, with CP252, with CP256 and with CP260 was “inactive” each time. Moreover, the Potency entry with CP262, with CP266, in the assay on CP268, in the assay on CP269, with CP286 and in the assay with CP291 was “inactive” each time. Moreover, the Potency entry with CP297, with CP305, in the assay on CP315, with CP325, in the assay on CP329 and in the assay on CP335 was “inactive” throughout.

Take `CCN(CCCc1ccccc1)CCCc1ccccc1`: the Potency entry in the assay with CP247, in the assay on CP250, in the assay with CP252, with CP256, in the assay with CP260 and with CP262 was “inactive” throughout. The Potency result with CP266, in the assay on CP305, with CP315 and in the assay on CP329 was “inactive” throughout.

As to `CCN1CCC[C@H]1CNC(=O)c1c(OC)ccc(Br)c1OC`, the Potency result in the assay on CP238, with CP250, in the assay with CP252, in the assay with CP256, in the assay on CP260 and in the assay with CP262 was “inactive” each time. Further, the Potency result in the assay on CP265, in the assay with CP266, with CP268, in the assay with CP269, in the assay on CP286 and in the assay with CP291 was “inactive” throughout. Moreover, the Potency result in the assay on CP305, with CP315, in the assay on CP325, with CP329 and with CP335 was “inactive” in each case.

In the case of `CN1CCN(C(c2ccccc2)c2ccccc2)CC1`, the Potency entry in the assay with CP238, in the assay with CP247, with CP250, in the assay with CP252, in the assay on CP256 and in the assay on CP260 was “inactive” throughout. Moreover, the Potency result in the assay on CP262, with CP266, with CP268, in the assay with CP286, with CP297 and with CP305 was “inactive” each time. In the assay with CP315, the Potency result is “inactive”.

Regarding `Oc1ccc(Cl)c2cccnc12`, the Potency entry with CP238, in the assay with CP247, in the assay with CP250, in the assay on CP252, in the assay with CP256 and in the assay with CP265 was “inactive” each time. For the same compound, the Potency entry in the assay on CP266, with CP268, in the assay on CP269, with CP291, with CP297 and in the assay with CP305 was “inactive” in each case. Besides, the Potency result in the assay on CP315, in the assay with CP325 and in the assay on CP329 was “inactive” each time.

In the case of `CC(Cc1cccc(C(F)(F)F)c1)NCCOC(=O)c1ccccc1` (stereo unspecified), the Potency entry with CP238, with CP247, in the assay with CP250, in the assay with CP252, with CP256 and with CP260 was “inactive” throughout. In addition, the Potency entry with CP262, in the assay on CP265, in the assay on CP266, in the assay with CP268, with CP269 and with CP286 was “inactive” in each case. Also, the Potency result in the assay with CP291, in the assay with CP305, in the assay with CP315, in the assay with CP325, with CP329 and in the assay on CP335 was “inactive” each time.

On to `O=C1OCCN1/N=C/c1ccc([N+](=O)[O-])o1`, for which the Potency entry in the assay on CP262, in the assay with CP266, in the assay on CP269, with CP297, in the assay with CP315 and in the assay on CP325 was “inactive” throughout. Also, the Potency entry in the assay on CP329 was “inactive”.

As to `Oc1ccc(O)cc1`, the Potency entry in the assay on CP268 and in the assay on CP291 was “inactive” in each case. Further, in the assay on CP335, the Potency was 2.39 µM (active).

As for `CNCCC=C1c2ccccc2CCc2ccccc21`, in the assay with CP265, the Potency was 7.94 µM (active). In addition, the Potency entry with CP268 and in the assay on CP315 was “inactive” each time.

On to `O=C1[C@H]2CCCC[C@H]2C(=O)N1CCCCN1CCN(c2nsc3ccccc23)CC1`, for which the Potency result in the assay with CP238, in the assay with CP247, in the assay with CP250, in the assay on CP252, in the assay on CP256 and in the assay with CP260 was “inactive” in each case. In addition, the Potency result in the assay with CP262, in the assay on CP265, in the assay with CP266, in the assay with CP268, with CP269 and in the assay on CP286 was “inactive” each time. Also, the Potency entry with CP291, with CP305, with CP315, in the assay with CP325, in the assay on CP329 and in the assay with CP335 was “inactive” in each case.
